Experimental data from PubChem BioAssay AID937 (National Center for Advancing Translational Sciences (NCATS), 2007).
The list shows a part of the results. Results filed as inconclusive are left out. Active and inactive are the calls of the source. The call rests on the fitted dose curve.

The molecules below were run against Alpha-synuclein (Homo sapiens) (UniProt P37840) (assay: Alpha-synuclein ThS binding assay). Settings: recombinant alpha-synuclein fibrils, ThS fluorescence displacement.
Method: NIH Molecular Libraries Screening Centers Network [MLSCN] NIH Chemical Genomics Center [NCGC] MLSCN Grant: 1 X01 MH079825-01 Assay Provider: Jeffrey A. Kuret, Ohio State University NCGC Assay Overview: Lewy body disease is characterized by the appearance of lesions containing alpha-synuclein. The protein components in these lesions can be induced to form filaments under experimentally tractable times when incubated in vitro with anionic inducers such as alkyl sulfate detergents or fatty acids. […] Here we describe the in vitro fibrillization of alpha-synuclein. Alpha-synuclein was induced to form filaments by incubation overnight at 37 C in the presence of arachidonic acid. A commonly used fluorescent probe for cross#nbeta-sheet structure, Thioflavin S (ThS), was also added to the reactions. […] Small molecules capable of ThS displacement or antagonizing fibrillization result in a decrease in ThS fluorescence, allowing determination of binding affinities for molecules screened.
NCGC Assay Protocol Summary The assay was performed in 96-well round bottom opaque plates (VWR, West Chester, PA) in 100 uL final volume. […] Fluorescence (ex = 440 nm; em = 485 nm) was measured after brief shaking (10 s) in a FlexStation plate reader (Molecular Devices, Sunnyvale, CA) operated at sensitivity 10, automatic PMT. […]

Compound	outcome
O=C(CCCCn1c(=O)[nH]c2ccccc2c1=O)NCc1ccc2c(c1)OCO2	inactive
